# Results as given in the supplement of paper PMC6555819.
# Test system: VDR:RXRa (NR concentration 270 nM, RXRa partner concentration 90 nM)
# Experiment: PBM binding z-score (relative to random genomic background probes); higher = stronger binding; sequences stand for … in GC…GCGATTGACAGCGTAGAATGAAGG
# Experimental: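 Protein-binding microarray (Agilent 4x180K custom design, double-stranded 60-nt probes: 5' GC cap, 34-nt variable region, 24-nt constant primer region; full probe sequence given). Purified or IVT nuclear receptor:RXRα heterodimers (3:1 NR:RXRα, mostly 270:90 nM) or homodimers were incubated for 1 h in PBS with 2% milk and no ligand, then detected with Alexa488 antibodies. Fluorescence from o1-orientation probes (~5 replicates averaged) was converted to z-scores against 500 random hg19 background probes. Variable regions are seed direct-repeat (DR0–DR5) sites, all their single-nucleotide variants and half-site ablations.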
row,Sequence,PBM binding z-score
1,TCATATAGGGAAATGCTAGGTGAAAGTCCGATCT,0.702
2,CGTCCAAGGTCAGAGAGGTCAGTGAATGCCGAGT,7.26
3,ACTATTAGTTGACTTAGGGCAACCGGTACGACGC,1.16
4,ATATGTAGGTTAGCTGGTGTCATTCAGACTAGGC,1.4
5,CCTAGCTGGTCAGGAGGTCACACACCGGATATGA,3.73
6,CCGACTGGGGCATAAGGTTGCCATAAGCCAGCCC,-0.377
7,CCTCGGAGTACAGAAGGTCAGAGCTGTCCGCTTT,1.64
8,ATCTCCAGGTAACCAAGTTCAGTGAATGCCGAAC,4.4
9,ATCGAAAGGACGACGAGGTGAGTATACACCGTTT,0.0992
10,CCTTACGGGTCAGTCCAGGTTATAGCATCGGAGT,2.9
11,CCTATTAGTTGACCATAAGGGCAACCTAAGCTCG,0.839
12,TCTCGGAGGACACGAAAGGACAGAGCTCGACATC,-0.146
13,CCTGCTAGGTCATGGGCAGCTAATCTACAGTATG,1.19
14,TCATATAGGTAAACAGATGAAAGTCCGTAAGTTA,1.17
15,TCTATTAGTTGATTTGGGCAACCGAAACAGCGGA,0.688
16,CGTCCAAGGTCAGCGAGGTCAGTGAATGCCGAGT,7.6
17,GCTAGGTGGTCAGTAAAAGGTCACACACCGGTCG,4.22
18,CAGCCTAAGTCAGGGCCAGTATAGGAGGAACGTT,-0.626
19,ATCTCTCGGTAAAAGTTCAGTGAATCCCGAGGAT,1.03
20,CTTCAAAGTTCAACTAAGGTAACGTAAAGCACGC,4.63

row,Sequence,PBM binding z-score
1,ATCTGTAGGTAACAAGTTCAGTGAAAGAGAGGAC,2
2,CCGACTGGGGCAAGGTTACCATAACGCACAGCCA,0.0411
3,ATCTCTAGGTAAGACTCAGTTCACTGAAGAACGC,1.74
4,CTCGAAAGGTCGGTTGAGGAGAGTATACGGATAA,0.954
5,CCTAGTTGGTCAGGAGGTCACGCACCGGATATGA,4.58
6,ATCTCTAGGTAAAGATAGTTCAGTGCATGCAAAT,0.777
7,TCTCGGAGGACACGAAAGGCCAGAGCTCGACATC,-0.308
8,CTGCCAAGGTGAACAAGGTCGTTGATTACTATTC,5.88
9,TAGCCTAGCTCAGATCGGGCCAGTATACGCTATA,-0.94
10,TAGCCTAGGTAAGATCGGGCCAGTATACGCTATA,-0.645
11,GATACAGGGTCAGCTAGTGGCCAGAGTATGGAAA,2.34
12,CGTCCAGGGTCAAAGGTCAGTGAAGAGATGACGG,6.53
13,CCTACTGGGCCACGAAATGTCATTGATTCAGTGA,-0.452
14,CGTACAGGGTCAGCTAGGCCAGAGTAGGGACGGC,3.78
15,CCTTACGGGTAAAGGTTATAGCACGGGTGGTACG,0.723
16,ACTAGTTGGTCAACTGAGGTCACACACAATTCGG,5.33
17,CCTTACGAGTCACGAGGTTATAGCACGACGAGCG,1.7
18,GCGACTGGGGCAAAGCAGCTTACCATAAGGTTGG,-0.87
19,GCTACTGGGGCATCAGCAGGTTACCATAACTTAA,0.0562
20,CCGACTGGCGCAAGGTTACCATAACGCACAGCCA,0.151
